Screening data deposited in PubChem BioAssay by several laboratories.
Bim-Mcl-1: human Bim-Mcl-1 interaction inhibition; Bead-based flow cytometry, Bim peptide-Mcl-1 binding; Q07820; 190,000 tested, 0.1% active; inhibition, % at 10 µM; in the data active = inhibition above about 40%;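 also: 0% = no compound tracer wells and 100% = peptide blocker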
Target sequence (Q07820 whole entry, looked up): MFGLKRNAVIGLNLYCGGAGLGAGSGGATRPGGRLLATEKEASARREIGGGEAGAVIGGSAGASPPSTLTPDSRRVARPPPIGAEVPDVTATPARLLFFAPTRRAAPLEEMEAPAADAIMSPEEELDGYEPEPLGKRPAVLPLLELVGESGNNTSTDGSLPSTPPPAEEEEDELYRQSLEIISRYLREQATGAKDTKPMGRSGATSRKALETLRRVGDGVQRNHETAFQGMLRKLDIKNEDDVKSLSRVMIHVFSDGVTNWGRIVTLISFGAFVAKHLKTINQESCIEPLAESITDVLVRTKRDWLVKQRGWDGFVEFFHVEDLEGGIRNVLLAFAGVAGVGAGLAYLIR
Mcl1-Noxa inh: disrupts binding of human Mcl-1 to Noxa peptide; 220,000 tested, 1.5% active; AID 1022; inhibition, % at 21.7 µM; TR-FRET Mcl-1/Noxa peptide binding, 2 h; Q07820;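 active = compounds that cut the protein-peptide binding signal by more than 50% relative to plate controls in a single-dose test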;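 also: His-tagged Mcl-1 with rhodamine Noxa BH3 peptide and terbium anti-His antibody; 0% = Mcl-1 plus Noxa peptide wells and 100% = peptide-only wells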
eIF4E-4G inh: blocks eIF4E binding to eIF4G. AID 782. inhibition, % at 21.7 µM. TR-FRET eIF4E-eIF4GI(517-606) binding, 2 h. 220,000 tested, 0.37% active;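 also: 0% = full FRET control wells and 100% = background wells lacking eIF4GI fragment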
Mcl1-Bid inh: Mcl-1/Bid interaction inhibition | 220,000 tested, 0.97% active | Q07820 | inhibition, % at 21.7 µM | TR-FRET Mcl-1/Bid-Dy647 peptide binding, 1536-well | AID 1021;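 active = compounds that cut the binding signal by more than half at the single screening dose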;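 also: His-tagged Mcl-1 with europium anti-His antibody binding Bid BH3 peptide; 0% = Mcl-1 plus peptide wells and 100% = peptide-only wells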
NCF1 inh: blocks human p47phox regulatory protein of NADPH oxidases. P14598. p47phox/p22phox peptide binding, fluorescence polarization, 2 h. inhibition, % at 24.7 µM. 220,000 tested, 0.53% active. AID 1274;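 also: 0% = p47phox with labelled peptide and 100% = labelled peptide alone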
14-3-3 Bad inh: disrupts binding of bovine 14-3-3 zeta to phospho-Bad peptide; inhibition, % at 21.7 µM; P63103; TR-FRET 14-3-3zeta/Dy647-pBad peptide displacement, 1 h; 220,000 tested, 0.71% active;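 active = inhibition above about 70%, limit read from the data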;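 also: 0% = full 14-3-3 plus peptide FRET controls and 100% = background without 14-3-3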
Target sequence (P63103 whole entry, looked up): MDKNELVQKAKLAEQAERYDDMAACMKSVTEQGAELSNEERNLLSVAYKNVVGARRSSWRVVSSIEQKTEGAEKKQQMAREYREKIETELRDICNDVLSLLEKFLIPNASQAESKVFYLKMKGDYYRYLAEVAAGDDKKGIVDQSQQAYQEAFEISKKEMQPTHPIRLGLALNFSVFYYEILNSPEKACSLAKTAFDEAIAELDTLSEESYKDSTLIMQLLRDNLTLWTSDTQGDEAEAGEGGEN
Starred values were filed as active, the others as inactive; / = no result shown; [ ] = dose if it differs, or a comment. Shown are actives, neighbours in structure and some others; about 3.3% of the full set was active somewhere.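 The calls were made as follows, unless noted: active = inhibition above about 30% (limit read from the data); inactive = the rest.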

SMILES	Bim-Mcl-1	Mcl1-Noxa inh	eIF4E-4G inh	Mcl1-Bid inh	NCF1 inh	14-3-3 Bad inh
COc1ccc(/C=N/n2c(=O)[nH]c3c([nH]c4ccc(Br)cc43)c2=O)cc1CN1CCOCC1	-3.0	54.1*	-35.1	9.6	-8.1	40.5
CCCN(CC1CC1)C(=O)CSc1ncnc2sccc12	-1.0	16.0	2.1	-22.8	-18.1	-4.6
Cc1ccc([N+](=O)[O-])cc1NC(=O)CN1CCC(C)CC1	-1.0	3.7	-3.0	-10.2	71.7*	-1.5
Cc1cc(N2CCCC2)nc2ccc(NC(=S)NC(C)C)cc12	-2.0	61.2*	-6.4	-24.6	4.4	-5.4
CCCCN(CCCC)CCn1cnc2c([nH]c3ccc(OC)cc32)c1=O	3.0	55.2*	5.5	-29.7	-4.3	3.8
O=C(O)CN1C(=O)/C(=C/c2ccsc2)SC1=S	-2.0	2.4	0.9	-32.4	-51.5	10.3
O=Cc1ccc(-c2ccccc2C(=O)O)o1	0.0	10.3	-1.6	-20.6	-9.8	-0.9
O=C(O)c1cccn2c(=O)c3ccccc3nc12	-1.0	-2.5	-0.5	-7.2	-2.5	5.2
C[n+]1cccc2ccc3c(c21)OC(N)=C(C#N)C3c1ccccc1 (centres undefined)	/	8.0	94.4*	-34.6	12.8	0.4
CC(C)CNC(=S)N1CCN(C)CC1	-2.0	-1.3	-4.2	36.9	-7.7	80.7*
COc1cc(/C=N/N2C(=O)CSC2=S)cc(Br)c1O	-3.0	58.1*	-3.7	-13.0	-165.7	8.3
CSc1nc(=S)c2[nH]c(=S)[nH]c2[nH]1	/	51.0*	19.4	-61.2	16.9	16.5
O=c1c2ccccc2nc(/C=C/c2ccccc2)n1CCc1ccccc1	-4.0	5.2	1.6	12.2	-15.2	0.5
CC1(C)CC(=O)C(C(=O)C2CCN(S(=O)(=O)c3ccccc3)CC2)C(=O)C1	-5.0	8.4	0.6	-6.7	-3.0	71.1*
Fc1cccc(CN2CCCCCCC2)c1	-5.0	33.0	0.5	41.9	-8.4	78.3*
O=C(Nc1nccs1)c1ccc(-c2ccc([N+](=O)[O-])cc2)o1	1.0	65.5*	11.8	26.1	-22.0	52.1
CC(C)(CC(=O)O)CC(=O)NCc1c(Cl)cccc1Sc1ccc(Cl)cc1	/	10.3	0.7	4.3	-9.1	-6.2
COc1cccc(/C=C/C(=O)OCC(=O)Nc2ccc(N3CCOCC3)cc2)c1OC	3.0	14.5	-3.8	-23.4	2.9	-15.0
CC(C)(O)C#Cc1ccc(CN2CCN(C3CCCCC3)C(CCO)C2)cc1 (centres undefined)	0.0	81.2*	-0.1	-38.0	1.4	-4.2
CN(CCN(C)C(C)(C)C)C(=O)C(c1ccccc1)c1ccccc1	/	21.5	-2.9	74.5*	-6.5	51.8
O=C(CSc1nc(-c2ccccc2)cc(C(F)(F)F)n1)N1CCOCC1	1.0	19.1	-0.8	77.0*	-5.8	2.6
O=C(O)c1cccc(Cn2c(Cl)c(/C=N/NC(=O)c3ccccc3)sc2=O)c1	-2.0	15.5	5.8	-21.3	-25.1	21.9
O=C(NCCO)c1ccc(Cl)c(Cl)c1	0.0	13.5	-0.5	-6.8	-2.4	-0.8
COc1cc2c(cc1OC)CN(Cc1ccc(OC)c(C)c1OC)CC2	-1.0	5.7	2.4	19.5	6.4	33.7
CCO[C@@H]1OC(C(=O)N2CCOCC2)=C[C@H](c2ccccc2)[C@H]1CCCO	-1.0	8.9	4.0	1.7	6.5	-7.6
SMILES	Bim-Mcl-1	Mcl1-Noxa inh	eIF4E-4G inh	Mcl1-Bid inh	NCF1 inh	14-3-3 Bad inh
Oc1ccc(/C=N/Nc2ccc(C(F)(F)F)cn2)cc1	0.0	27.7	-1.0	-46.5	-1.6	-5.9
c1cc2ccc3ccc(CN4CCOCC4)c4ccc(c1)c2c34	-2.0	29.0	9.2	10.4	-5.2	84.8*[fluorescence artefact?]
CCC(C)[C@@H](NC(=O)OC(C)(C)C)c1nnc(S(=O)(=O)Cc2cccc(C)c2)o1 (some centres undefined)	-1.0	0.7	4.0	-34.6	59.9*	4.6
CC(C)(O)C#Cc1ccc(CN2CCN(C3CCCC3)C(CCO)C2)cc1 (centres undefined)	-1.0	-14.8	-7.4	-19.4	0.5	-8.5
Clc1cccc(CN2CCCCCCC2)c1Cl	-3.0	14.8	-4.5	29.5	-5.8	31.5
O=C(CNC(=O)c1ccc([N+](=O)[O-])cc1)N/N=C\c1ccc(OC(=O)c2ccccc2)cc1	19.0	41.7	-60.3	74.7*	-6.2	60.5
Cc1ccc2oc(C(Cl)(Cl)Cl)cc(=O)c2c1	-4.0	35.4	7.8	17.2	-6.6	26.2
NS(=O)(=O)c1ccc(-c2ccc(/C=N/Nc3ccc(C(=O)O)cc3)o2)cc1	/	59.1*	0.0	-83.4	-28.4	3.5
c1coc(-c2nc3ccccc3nc2-c2ccco2)c1	9.0	84.8*	/	-39.0	0.7	/
CC1(OC(=O)C2CCCC2)C(=O)C=C2C=C3CCCCN3C=C2C1=O (centres undefined)	/	9.6	1.6	-144.6	-9.1	-3.9
Cc1nc(SCC(O)CCl)c([N+](=O)[O-])[nH]1 (centres undefined)	-2.0	7.4	0.0	4.2	-3.8	1.8
Clc1ccc(-c2csc(N/N=C/c3cccnc3)n2)c(Cl)c1	-3.0	58.4*	0.0	42.4	-7.5	5.6
CCOC(=O)c1ccc(N2N=C(C)/C(=C/C=C/c3ccco3)C2=O)cc1	0.0	31.8	-0.2	-13.3	16.7	-6.5
O=C(NC1CCCC1)c1ccc2nc(-c3ccco3)c(-c3ccco3)nc2c1	4.0	100.6*	15.3	28.7	12.3	-5.8
C[C@H](NC(=O)c1nc[nH]c1C(=O)NC1CCN(C(=O)OC(C)(C)C)CC1)C(=O)OCc1ccccc1	-2.0	-21.2	3.8	-6.9	/	-6.6
Cc1ccc(Nc2c(-c3ccc(C)o3)nc3cnccn23)cc1	-2.0	51.1*	4.7	-7.8	-11.5	-1.1
Cn1cccc1/C=C1\SC(=S)N(CC(=O)O)C1=O	0.0	12.6	1.2	-54.3	-3.3	-0.7
O=C1CCCC(O)=C1Sc1ccccc1C(=O)O	1.0	-7.6	7.5	-66.7	-2.7	3.7
O=C(NNc1c2ccccc2nc2ccccc12)c1ccc(O)cc1	-4.0	50.5*	-3.3	-65.4	-13.1	-10.0
COc1ccc(NC(=O)COC(=O)c2ccc(Cl)c(S(N)(=O)=O)c2)c([N+](=O)[O-])c1	/	53.4*	3.4	-12.7	0.5	-4.7
NNc1cc([N+](=O)[O-])cc2c1C(=O)N(Cc1ccccc1)S2=O (centres undefined)	-5.0	58.1*	3.0	-55.2	-3.1	0.8
O=C(NC1CCCc2ccccc21)c1cccc(S(=O)(=O)N2CCOCC2)c1 (centres undefined)	0.0	17.2	-2.7	-4.5	-7.8	-1.3
